Hits are enriched below; roughly 1.1% of the tested compounds scored in any of these assays.
UBC9 SUMO inh – inhibitors of human SUMOylation (UBC9). P63279. HTRF SUMOylation assay, SAE1/SAE2 + UBC9, in vitro. inhibition, % at 35 µM. 0.36% of 290,000 active. AID 2006; in the data active = inhibition above about 50%, passing the limit was not always enough
S1P4 antag – blocks the human S1P4 receptor; O95977; S1P4-expressing cells, antagonist mode, reporter read-out; inhibition, % at 4.98 µM; 0.26% of 220,000 active; AID 1510; in the data active = inhibition above about 29%;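 note: 0% = wells stimulated with agonist and 100% = vehicle wells without agonist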
S1P4 agonist – human S1P4 receptor agonism; O95977; activation, % at 4.98 µM; S1P4-expressing cell line, agonist reporter assay; 0.35% of 220,000 active; in the data active = activation above about 11%;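 note: 0% = DMSO vehicle and 100% = reference agonist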
p97 inhibitor – blocks human p97 ATPase activity; inhibition, % at 8 µM; P55072; recombinant p97 ATPase, Kinase-Glo ATP luminescence, 3 h; 0.42% of 220,000 active; in the data active = inhibition above about 15%;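 note: 0% = DMSO vehicle and 100% = wells lacking enzyme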
S1P3 antagonist – blocks the human S1P3 receptor | 0.27% of 170,000 active | inhibition, % at 4.98 µM | AID 485 | CHO S1P3 NFAT-BLA reporter, FRET fluorescence, antagonist mode;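 active = inhibition above the plate cutoff, the mean inhibition of test wells on that plate plus 3 SD, cut at about 28% in these data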;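 note: cells challenged with S1P at its EC80 of 0.8 µM; blue over green emission ratio from cleaved BLA substrate after 4 h stimulation; 0% = S1P-stimulated wells and 100% = unstimulated DMSO-only wells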
Target sequence (Q99500 whole entry, looked up): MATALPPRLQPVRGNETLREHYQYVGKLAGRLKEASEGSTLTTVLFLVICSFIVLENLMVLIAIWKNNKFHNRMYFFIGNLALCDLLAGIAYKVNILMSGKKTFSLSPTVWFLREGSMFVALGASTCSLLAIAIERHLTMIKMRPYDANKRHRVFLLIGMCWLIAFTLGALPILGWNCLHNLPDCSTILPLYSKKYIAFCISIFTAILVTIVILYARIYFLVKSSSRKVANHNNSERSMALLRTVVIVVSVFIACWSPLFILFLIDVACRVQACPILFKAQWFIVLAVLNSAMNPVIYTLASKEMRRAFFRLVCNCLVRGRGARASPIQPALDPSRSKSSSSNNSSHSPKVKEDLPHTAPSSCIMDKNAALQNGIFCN
Redox H2O2 prof – compounds producing H2O2 with reducing agent – biochemical, NIH compound library profiling, artefact control for MLSCN library redox annotation, primary screen; 0.03% of 200,000 active; DTT-dependent redox cycling H2O2, phenol red/HRP absorbance; 100% = 100 µM peroxide control, 0% = buffer; AID 878; activation, % at 10 µM;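 active = activation of at least 50% relative to the plate's high and low controls in the primary single-dose screen; inactive = activation below 50%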;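 note: compound incubated with DTT at 0.8 mM final as the reducing agent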
Active calls of the source: *; ? = inconclusive; nt = not tested or not shown.

SMILES	UBC9 SUMO inh	S1P4 antag	S1P4 agonist	p97 inhibitor	S1P3 antagonist	Redox H2O2 prof
O=C(NCCO)Nc1ccc2nc(-c3ccco3)c(-c3ccco3)nc2c1	98.1*	-6.4	1.0	44.2*	-7.8	0.1
Cc1c(NC(=O)c2cc(-n3cnnc3)ccc2Cl)cccc1-c1nc2ccccc2s1	8.4	-10.3	-1.3	1.1	nt	-1.0
O=C(Cc1ccccc1)NCc1ccc(-n2cccc2)cc1	6.4	-1.9	-0.9	-7.0	7.7	5.0
O=C(O)C1CCC(=O)N1Cc1ccccc1Cl (configuration not stated)	21.4	-17.4	15.1*	2.7	8.0	-0.6
CO[C@H]1C=CO[C@@]2(C)Oc3c(C)c(O)c4c(O)c(c(C=NN5CCN(C6CCCC6)CC5)c(O)c4c3C2=O)NC(=O)C(C)=CC=C[C@H](C)[C@H](O)[C@@H](C)[C@@H](O)[C@@H](C)[C@H](OC(C)=O)[C@@H]1C	52.2*	9.2	1.4	-4.5	0.3	nt
CCSc1nnc(NC(=O)C2CC(=O)N(Cc3ccccc3)C2)s1 (configuration not stated)	8.4	-3.0	0.5	-0.7	-4.2	-0.1
Cc1ccc(S(=O)(=O)N[C@H](C(=O)Oc2ccc3c(C(F)(F)F)cc(=O)oc3c2)c2ccccc2)cc1	?	41.3*	0.5	3.1	nt	-3.2
COc1ccccc1-n1c(O)c(C=NCc2ccccn2)c2ccccc2c1=O	3.0	-11.7	0.2	14.5*	9.5	nt
COc1ccc(OC)c(-n2c(N)c(C(=O)NCC3CCCO3)c3nc4ccccc4nc32)c1 (configuration not stated)	19.5	2.9	2.0	2.4	-29.9	-0.2
Nc1nc(-c2ccco2)c(-c2ccco2)s1	70.5	-11.3	0.0	20.5*	-16.1	2.8
COc1cc(/C=C2\SC(=O)N(c3ccc(Cl)cc3)C2=O)cc([N+](=O)[O-])c1O	95.4*	-12.5	0.1	5.0	-16.4	-1.2
CCOc1cc2c(C#N)c(N3CCOCC3)nc(N)c2c(N)n1	97.2*	nt	nt	nt	10.6	nt
CC1=Nc2ccccc2/C1=C/c1nc(-c2ccc(C)s2)oc1O	11.7	-20.8	-0.6	1.4	10.2	-0.8
COCC(=O)Nc1ccc(C(C)C)cc1	17.9	22.7	-2.8	1.9	nt	-3.6
Cc1cc2nc3c(=O)[nH]c(=O)[nH]c3nc2c([N+](=O)[O-])c1N	75.6*	-3.9	-1.3	14.1	-29.2	-0.3
COc1ccc2oc(=O)c(C(=O)NCC3CCCO3)cc2c1 (configuration not stated)	51.6*	-8.4	0.9	4.8	-3.6	2.2
O=[N+]([O-])c1ccc2nc(-c3ccccc3)cc(-c3ccccc3)c2c1	0.3	3.2	1.9	3.4	9.8	0.9
COC(=O)[C@@H](NC(=O)CCc1nnc(-c2ccsc2)o1)C(C)C	-13.4	-17.6	-0.1	6.3	-8.1	-1.1
Cc1cc(/C=c2/sc3nc4ccccc4n3c2=O)c(C)n1-c1ccccn1	35.4	-14.4	24.7*	-1.5	nt	1.0
CCOc1ccc(C(=O)Nc2cccc(C(C)=O)c2)cc1[N+](=O)[O-]	17.1	-7.2	-0.2	2.3	11.7	-0.6
Cc1nn(-c2ccccc2)c2sc(C(=O)NNC(=O)COc3ccccc3)cc12	55.4*	3.1	-3.1	0.9	nt	1.2
O=C(O)c1cccc(-n2cccc2/C=C2/NC(=O)N(c3ccc(Cl)cc3)C2=O)c1	90.0*	-21.6	3.3	17.9*	-6.6	-0.1
CCC(=O)NNc1nc2c(F)cccc2s1	6.5	-11.2	-1.2	1.3	-5.5	-0.5
NNc1nc(-c2ccccc2Cl)nc2sc3c(c12)CCCC3	10.5	-13.6	4.0	-2.7	9.2	-0.2
O=c1[nH]c(CSc2nnc(NCCCN3CCOCC3)s2)nc2cc(Cl)ccc12	-3.0	-3.7	-0.3	-0.5	-6.7	1.9
SMILES	UBC9 SUMO inh	S1P4 antag	S1P4 agonist	p97 inhibitor	S1P3 antagonist	Redox H2O2 prof
COc1cccc2c1C(=O)c1c(O)c3c(c(O)c1C2=O)C[C@@](O)(C(C)=O)C[C@@H]3O[C@H]1C[C@H](N)[C@H](O)[C@H](C)O1	33.1	101.4*	-2.8	-4.1	-2.2	3.1
O=c1c2ccccc2nc2ccc(NCc3ccco3)nn12	28.4	2.3	0.2	4.8	14.1	2.4
Cc1ccc(NC(=S)NC(CO)C(O)c2ccc([N+](=O)[O-])cc2)cc1 (configuration not stated)	5.6	-2.5	1.9	3.0	-19.4	-1.6
NS(=O)(=O)c1ccc(Nc2nc(-c3ccc(F)cc3)cs2)cc1	-7.7	8.5	-0.4	8.1	-1.7	0.2
CCOc1cccc2cc(-c3nnc(-c4ccccc4)o3)c(=O)oc12	nt	nt	nt	nt	65.2*	nt
O=[N+]([O-])c1cccc(C=Nc2cccc3ccccc23)c1O	51.1*	nt	nt	nt	nt	nt
CCCCOC(=O)c1cccnc1	-2.2	4.9	-0.5	12.3	-5.2	nt

Source: PubChem BioAssay (several laboratories)
